Among all 5,500 compounds or so, about 2,000 (36%) were called active. Inconclusive results (about 18%) are left out. Some of the results follow. Unmarked numbers belong to inactive results. No stated cut-off is given here; in the data, active means normalized growth mostly below about 0.91 (no sharp cut-off); inconclusive means no clear call, values can overlap the other calls; inactive means mostly above about 0.92.
Assay: chemical genetic growth profiling, strain panel (AID 1159580);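 further: tested at 20 µM; growth read once vehicle control cultures reached saturation at 30 °C; 1 = growth at the plate median or of vehicle wells; lower values mean less growth of the strain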
Conditions: growth OD

Cc1ccc(Cl)c(Nc2ccccc2C(=O)O)c1Cl
normalized growth (S. cerevisiae deletion strains, locus YJR066W, strain TOR1, hits give low values): 0.963
normalized growth (S. cerevisiae deletion strains, locus YJR075W, strain HOC1, hits give low values): 0.877 (active)
normalized growth (S. cerevisiae deletion strains, locus YKL009W, strain mrt4, hits give low values): 0.97
normalized growth (S. cerevisiae deletion strains, locus YKL068W, hits give low values): 0.975
normalized growth (S. cerevisiae deletion strains, locus YKL085W, strain MDH1 (second series), hits give low values): 0.957
normalized growth (S. cerevisiae deletion strains, locus YKL085W, strain MDH1, hits give low values): 0.957
normalized growth (S. cerevisiae deletion strains, locus YKL160W, strain elf1, hits give low values): 0.824 (active)
normalized growth (S. cerevisiae deletion strains, locus YKR001C, strain vps1, hits give low values): 0.581 (active)
normalized growth (S. cerevisiae deletion strains, locus YKR026C, strain gcn3, hits give low values): 0.893 (active)
normalized growth (S. cerevisiae deletion strains, locus YKR091W, strain srl3, hits give low values): 0.879 (active)
normalized growth (S. cerevisiae deletion strains, locus YLL001W, strain dnm1, hits give low values): 0.815 (active)
normalized growth (S. cerevisiae deletion strains, locus YLL026W, hits give low values): 0.893 (active)
normalized growth (S. cerevisiae deletion strains, locus YLL041C, strain sdh2, hits give low values): 0.886 (active)
normalized growth (S. cerevisiae deletion strains, locus YLR027C, strain aat2, hits give low values): 0.907 (active)
normalized growth (S. cerevisiae deletion strains, locus YLR039C, strain RIC1, hits give low values): 0.399 (active)
normalized growth (S. cerevisiae deletion strains, locus YLR058C, strain SHM2, hits give low values): 0.895
normalized growth (S. cerevisiae deletion strains, locus YLR102C, strain apc9, hits give low values): 0.887 (active)
normalized growth (S. cerevisiae deletion strains, locus YLR113W, strain HOG1, hits give low values): 1.02
normalized growth (S. cerevisiae deletion strains, locus YLR221C, strain rsa3, hits give low values): 0.809 (active)
normalized growth (S. cerevisiae deletion strains, locus YLR258W, strain gsy2, hits give low values): 0.852 (active)
normalized growth (S. cerevisiae deletion strains, locus YLR262C, strain YPT6 (second series), hits give low values): 0.499 (active)
normalized growth (S. cerevisiae deletion strains, locus YLR262C, strain YPT6, hits give low values): 0.492 (active)
normalized growth (S. cerevisiae deletion strains, locus YLR268W, strain sec22, hits give low values): 0.77 (active)
normalized growth (S. cerevisiae deletion strains, locus YLR320W, strain mms22, hits give low values): 0.659 (active)
normalized growth (S. cerevisiae deletion strains, locus YLR330W, strain CHS5, hits give low values): 0.893 (active)
normalized growth (S. cerevisiae deletion strains, locus YLR342W, strain FKS1 (second series), hits give low values): 0.789 (active)
normalized growth (S. cerevisiae deletion strains, locus YLR342W, strain FKS1, hits give low values): 0.857 (active)
normalized growth (S. cerevisiae deletion strains, locus YLR357W, strain rsc2, hits give low values): 0.994
normalized growth (S. cerevisiae deletion strains, locus YLR370C, strain arc18, hits give low values): 0.83 (active)
normalized growth (S. cerevisiae deletion strains, locus YLR371W, strain rom2, hits give low values): 0.894 (active)
normalized growth (S. cerevisiae deletion strains, locus YLR384C, strain iki3, hits give low values): 0.893 (active)
normalized growth (S. cerevisiae deletion strains, locus YLR418C, strain cdc73, hits give low values): 0.649 (active)
normalized growth (S. cerevisiae deletion strains, locus YML016C, strain PPZ1, hits give low values): 0.894 (active)
normalized growth (S. cerevisiae deletion strains, locus YML032C, strain rad52, hits give low values): 0.862 (active)
normalized growth (S. cerevisiae deletion strains, locus YML120C, strain ndi1, hits give low values): 0.795 (active)
normalized growth (S. cerevisiae deletion strains, locus YML124C, strain tub3, hits give low values): 0.888 (active)
normalized growth (S. cerevisiae deletion strains, locus YMR058W, strain fet3, hits give low values): 0.866 (active)
normalized growth (S. cerevisiae deletion strains, locus YMR078C, strain ctf18, hits give low values): 0.896 (active)
normalized growth (S. cerevisiae deletion strains, locus YMR125W, strain sto1, hits give low values): 0.854 (active)
normalized growth (S. cerevisiae deletion strains, locus YMR129W, hits give low values): 0.889 (active)
normalized growth (S. cerevisiae deletion strains, locus YMR205C, strain PFK2, hits give low values): 0.737 (active)
normalized growth (S. cerevisiae deletion strains, locus YMR223W, strain ubp8, hits give low values): 0.82 (active)
normalized growth (S. cerevisiae deletion strains, locus YMR231W, strain pep5, hits give low values): 0.843 (active)
normalized growth (S. cerevisiae deletion strains, locus YMR263W, strain SAP30, hits give low values): 0.873 (active)
normalized growth (S. cerevisiae deletion strains, locus YMR307W, strain GAS1, hits give low values): 0.638
normalized growth (S. cerevisiae deletion strains, locus YNL067W, strain RPL9B, hits give low values): 0.92
normalized growth (S. cerevisiae deletion strains, locus YNL071W, strain lat1, hits give low values): 0.702 (active)
normalized growth (S. cerevisiae deletion strains, locus YNL153C, strain GIM3, hits give low values): 0.898
normalized growth (S. cerevisiae deletion strains, locus YNL175C, strain NOP13, hits give low values): 0.907 (active)
normalized growth (S. cerevisiae deletion strains, locus YNL183C, strain NPR1, hits give low values): 0.992
normalized growth (S. cerevisiae deletion strains, locus YNL197C, strain WHI3, hits give low values): 0.893 (active)
normalized growth (S. cerevisiae deletion strains, locus YNL209W, strain ssb2, hits give low values): 0.917 (active)
normalized growth (S. cerevisiae deletion strains, locus YNL224C, strain SQS1, hits give low values): 0.915 (active)
normalized growth (S. cerevisiae deletion strains, locus YNL233W, strain BNI4, hits give low values): 0.913
normalized growth (S. cerevisiae deletion strains, locus YNL248C, strain rpa49, hits give low values): 0.931
normalized growth (S. cerevisiae deletion strains, locus YNL250W, strain rad50, hits give low values): 0.993
normalized growth (S. cerevisiae deletion strains, locus YNL271C, strain bni1, hits give low values): 0.955
normalized growth (S. cerevisiae deletion strains, locus YNL298W, strain CLA4, hits give low values): 0.932
normalized growth (S. cerevisiae deletion strains, locus YNL307C, strain MCK1, hits give low values): 0.645 (active)
normalized growth (S. cerevisiae deletion strains, locus YNL322C, strain KRE1 (second series), hits give low values): 0.903 (active)
normalized growth (S. cerevisiae deletion strains, locus YNL322C, strain KRE1, hits give low values): 0.893 (active)
normalized growth (S. cerevisiae deletion strains, locus YNR049C, strain mso1, hits give low values): 0.885 (active)
normalized growth (S. cerevisiae deletion strains, locus YNR052C, strain pop2, hits give low values): 0.835 (active)
normalized growth (S. cerevisiae deletion strains, locus YOL006C, strain TOP1, hits give low values): 0.697
normalized growth (S. cerevisiae deletion strains, locus YOL012C, strain htz1): 0.653
normalized growth (S. cerevisiae deletion strains, locus YOL147C, strain pex11, hits give low values): 0.868 (active)
normalized growth (S. cerevisiae deletion strains, locus YOR001W, strain rrp6, hits give low values): 0.95
normalized growth (S. cerevisiae deletion strains, locus YOR061W, strain CKA2, hits give low values): 0.882 (active)
normalized growth (S. cerevisiae deletion strains, locus YOR069W, strain VPS5, hits give low values): 0.891 (active)
normalized growth (S. cerevisiae deletion strains, locus YOR070C, strain gyp1, hits give low values): 0.864 (active)
normalized growth (S. cerevisiae deletion strains, locus YOR080W, strain dia2, hits give low values): 0.914
normalized growth (S. cerevisiae deletion strains, locus YOR083W, strain WHI5 (second series), hits give low values): 0.971
normalized growth (S. cerevisiae deletion strains, locus YOR083W, strain WHI5, hits give low values): 0.868 (active)
normalized growth (S. cerevisiae deletion strains, locus YOR106W, strain vam3, hits give low values): 0.85 (active)
normalized growth (S. cerevisiae deletion strains, locus YOR136W, strain idh2, hits give low values): 0.953
normalized growth (S. cerevisiae deletion strains, locus YOR144C, strain elg1, hits give low values): 0.898 (active)
normalized growth (S. cerevisiae deletion strains, locus YOR184W, strain ser1, hits give low values): 0.621 (active)
normalized growth (S. cerevisiae deletion strains, locus YOR231W, strain MKK1, hits give low values): 1.01
normalized growth (S. cerevisiae deletion strains, locus YOR265W, strain rbl2, hits give low values): 0.892 (active)
normalized growth (S. cerevisiae deletion strains, locus YOR270C, strain vph1, hits give low values): 0.617 (active)
normalized growth (S. cerevisiae deletion strains, locus YOR290C, strain snf2, hits give low values): 0.746 (active)
normalized growth (S. cerevisiae deletion strains, locus YOR316C, strain cot1, hits give low values): 0.881 (active)
normalized growth (S. cerevisiae deletion strains, locus YPL051W, strain arl3, hits give low values): 0.771 (active)
normalized growth (S. cerevisiae deletion strains, locus YPL078C, strain atp4, hits give low values): 0.774 (active)
normalized growth (S. cerevisiae deletion strains, locus YPL106C, strain sse1, hits give low values): 1.04
normalized growth (S. cerevisiae deletion strains, locus YPL240C, strain hsp82, hits give low values): 0.879 (active)
normalized growth (S. cerevisiae deletion strains, locus YPL241C, strain CIN2, hits give low values): 0.943 (active)
normalized growth (S. cerevisiae deletion strains, locus YPL256C, strain CLN2, hits give low values): 0.996
normalized growth (S. cerevisiae deletion strains, locus YPR119W, strain clb2, hits give low values): 0.87 (active)
normalized growth (S. cerevisiae deletion strains, locus YPR141C, strain kar3, hits give low values): 0.963
normalized growth (S. cerevisiae deletion strains, locus YPR163C, strain tif3, hits give low values): 0.903 (active)
normalized growth (S. cerevisiae deletion strains, locus YPR167C, strain met16, hits give low values): 0.882 (active)
normalized growth (S. cerevisiae deletion strains, strain wtn01, hits give low values): 0.859 (active)
normalized growth (S. cerevisiae strains, strain wild type, hits give low values): 0.888 (active)
